From the supplement of paper PMC8728848
The entries come from a sample that favours the strongest signals as a whole.

Experiments:
Assay in all cases: glycan array binding signal (z-score within array); higher = stronger binding
Conditions in all cases: glycan notation: IUPAC condensed, linker removed
[1] = biological target: Fuc(a1-2)Gal(b1-3)GalNAc(b1-3)Gal
Procedure, shortened: (§1)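 Glycan array binding is given as a within-array Z-score, which can be read as non-binding when negative. The arrays, 3228 of them, came from the Consortium for Functional Glycomics database and were retained only where the protein sequence was available. Z-scores were averaged across arrays of the same protein sequence at different concentrations or buffers and across linkers.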

[2] = biological target: Fuc(a1-2)Gal(b1-3)GlcNAc(b1-3)GalNAc
Procedure, shortened: as §1

[3] = biological target: Fuc(a1-2)Gal(b1-4)GlcNAc(b1-3)Gal(b1-4)GlcNAc(b1-2)Man(a1-3)[Fuc(a1-2)Gal(b1-4)GlcNAc(b1-3)Gal(b1-4)GlcNAc(b1-2)Man(a1-6)]Man(b1-4)GlcNAc(b1-4)GlcNAc
Procedure, shortened: as §1

[4] = biological target: Fuc(a1-2)Gal(b1-4)GlcNAc(b1-3)[Fuc(a1-3)[Gal(b1-4)]GlcNAc(b1-6)]Gal(b1-4)Glc
Procedure, shortened: as §1

[5] = biological target: Fuc(a1-2)[Gal(a1-3)]Gal(b1-4)Glc
Procedure, shortened: as §1

[6] = biological target: Fuc(a1-2)[Gal(a1-3)]Gal(b1-4)GlcNAc
Procedure, shortened: as §1

[7] = biological target: Fuc(a1-2)[GalNAc(a1-3)]Gal(b1-4)GlcNAc(b1-6)GalNAc
Procedure, shortened: as §1

[8] = biological target: Fuc(a1-2)[GalNAc(b1-3)]Gal
Procedure, shortened: as §1

[9] = biological target: Fuc(a1-3)[GalNAc(b1-4)]GlcNAc
Procedure, shortened: as §1

Gal(a1-6)Glc = biological target: Gal(a1-6)Glc
Procedure, shortened: as §1

Gal(b1-2)Gal = biological target: Gal(b1-2)Gal
Procedure, shortened: as §1

[10] = biological target: Gal(b1-3)GlcNAc(b1-3)Gal(b1-4)Glc
Procedure, shortened: as §1

[11] = biological target: Gal(b1-3)GlcNAc(b1-3)Gal(b1-4)GlcNAc(b1-3)Gal(b1-4)GlcNAc(b1-2)[Gal(b1-3)GlcNAc(b1-3)Gal(b1-4)GlcNAc(b1-3)Gal(b1-4)GlcNAc(b1-6)]Man(a1-6)[Gal(b1-3)GlcNAc(b1-3)Gal(b1-4)GlcNAc(b1-3)Gal(b1-4)GlcNAc(b1-2)Man(a1-3)]Man(b1-4)GlcNAc(b1-4)[Fuc(a1-6)]GlcNAc
Procedure, shortened: as §1

[12] = biological target: Gal(b1-3)GlcNAc(b1-3)Gal(b1-4)[Fuc(a1-3)]GlcNAc
Procedure, shortened: as §1

[13] = biological target: Gal(b1-3)GlcNAc(b1-3)GalNAc
Procedure, shortened: as §1

[14] = biological target: Gal(b1-3)[Neu5Ac(a2-6)]GalNAc
Procedure, shortened: as §1

[15] = biological target: Gal(b1-3)[Neu5Ac(b2-6)]GalNAc
Procedure, shortened: as §1

[16] = biological target: Gal(b1-4)GlcNAc(b1-2)Man(a1-3)Man(b1-4)GlcNAc(b1-4)GlcNAc
Procedure, shortened: as §1

[17] = biological target: Gal(b1-4)GlcNAc(b1-2)Man(a1-6)Man(b1-4)GlcNAc(b1-4)GlcNAc
Procedure, shortened: as §1

[18] = biological target: Gal(b1-4)GlcNAc(b1-2)[Gal(b1-4)GlcNAc(b1-4)]Man(a1-3)[Gal(b1-4)GlcNAc(b1-2)[Gal(b1-4)GlcNAc(b1-6)]Man(a1-6)]Man(b1-4)GlcNAc(b1-4)GlcNAc
Procedure, shortened: as §1

[19] = biological target: Gal(b1-4)GlcNAc(b1-3)Gal(b1-4)GlcNAc(b1-2)Man(a1-3)[Gal(b1-4)GlcNAc(b1-3)Gal(b1-4)GlcNAc(b1-2)Man(a1-6)]Man(b1-4)GlcNAc(b1-4)GlcNAc
Procedure, shortened: as §1

[20] = biological target: Gal(b1-4)GlcNAc(b1-3)Gal(b1-4)GlcNAc(b1-2)[Gal(b1-4)GlcNAc(b1-3)Gal(b1-4)GlcNAc(b1-6)]Man(a1-6)[Gal(b1-4)GlcNAc(b1-3)Gal(b1-4)GlcNAc(b1-2)Man(a1-3)]Man(b1-4)GlcNAc(b1-4)GlcNAc
Procedure, shortened: as §1

[21] = biological target: Gal(b1-4)GlcNAc(b1-3)Gal(b1-4)GlcNAc(b1-3)Gal(b1-4)GlcNAc(b1-2)Man(a1-3)[Gal(b1-4)GlcNAc(b1-3)Gal(b1-4)GlcNAc(b1-3)Gal(b1-4)GlcNAc(b1-2)Man(a1-6)]Man(b1-4)GlcNAc(b1-4)[Fuc(a1-6)]GlcNAc
Procedure, shortened: as §1

[22] = biological target: Gal(b1-4)GlcNAc(b1-3)Gal(b1-4)GlcNAc(b1-3)[Gal(b1-4)GlcNAc(b1-3)Gal(b1-4)GlcNAc(b1-6)]GalNAc
Procedure, shortened: as §1

[23] = biological target: Gal(b1-4)GlcNAc(b1-3)[Fuc(a1-3)GlcNAc(b1-6)]Gal(b1-4)Glc
Procedure, shortened: as §1

[24] = biological target: Gal(b1-4)GlcNAc(b1-6)[Gal(b1-3)]GalNAc
Procedure, shortened: as §1

Gal3S(b1-4)Glc = biological target: Gal3S(b1-4)Glc
Procedure, shortened: as §1

[25] = biological target: Gal3S(b1-4)[Fuc(a1-3)]Glc6S
Procedure, shortened: as §1

[26] = biological target: Gal3S(b1-4)[Fuc(a1-3)]GlcNAc6S
Procedure, shortened: as §1

Gal3S6S(b1-4)GlcNAc = biological target: Gal3S6S(b1-4)GlcNAc
Procedure, shortened: as §1

Gal3S6S(b1-4)GlcNAc6S = biological target: Gal3S6S(b1-4)GlcNAc6S
Procedure, shortened: as §1

[27] = biological target: GalNAc(b1-3)Gal(a1-4)Gal(b1-4)GlcNAc
Procedure, shortened: as §1

GalNAc(b1-4)GlcNAc = biological target: GalNAc(b1-4)GlcNAc
Procedure, shortened: as §1

[28] = biological target: GlcNAc(a1-4)Gal(b1-4)GlcNAc
Procedure, shortened: as §1

[29] = biological target: GlcNAc(b1-2)[GlcNAc(b1-6)]Man(a1-6)[GlcNAc(b1-4)][GlcNAc(b1-2)Man(a1-3)]Man(b1-4)GlcNAc(b1-4)GlcNAc
Procedure, shortened: as §1

[30] = biological target: GlcNAc(b1-3)[GlcNAc(b1-4)][GlcNAc(b1-6)]GlcNAc
Procedure, shortened: as §1

GlcNAc(b1-4)GlcNAc = biological target: GlcNAc(b1-4)GlcNAc
Procedure, shortened: as §1

[31] = biological target: GlcNAc(b1-4)GlcNAc(b1-4)GlcNAc(b1-4)GlcNAc(b1-4)GlcNAc(b1-4)GlcNAc
Procedure, shortened: as §1

Man(b1-4)GlcNAc = biological target: Man(b1-4)GlcNAc
Procedure, shortened: as §1

[32] = biological target: Neu5Ac(a2-3)Gal(b1-3)GlcNAc(b1-2)Man
Procedure, shortened: as §1

[33] = biological target: Neu5Ac(a2-3)Gal(b1-3)GlcNAc(b1-4)Gal(b1-4)Glc
Procedure, shortened: as §1

[34] = biological target: Neu5Ac(a2-3)Gal(b1-3)[Fuc(a1-4)]GlcNAc
Procedure, shortened: as §1

[35] = biological target: Neu5Ac(a2-3)Gal(b1-3)[Neu5Ac(a2-6)]GlcNAc(b1-3)[Fuc(a1-3)[Gal(b1-4)]GlcNAc(b1-6)]Gal(b1-4)Glc
Procedure, shortened: as §1

[36] = biological target: Neu5Ac(a2-3)Gal(b1-4)GlcNAc(b1-2)[Neu5Ac(a2-3)Gal(b1-4)GlcNAc(b1-4)]Man(a1-3)[GlcNAc(b1-4)][Neu5Ac(a2-3)Gal(b1-4)GlcNAc(b1-2)[Neu5Ac(a2-3)Gal(b1-4)GlcNAc(b1-6)]Man(a1-6)]Man(b1-4)GlcNAc(b1-4)GlcNAc
Procedure, shortened: as §1

[37] = biological target: Neu5Ac(a2-3)Gal(b1-4)[Fuc(a1-3)]GlcNAc(b1-2)Man
Procedure, shortened: as §1

[38] = biological target: Neu5Ac(a2-6)Gal(b1-4)GlcNAc(b1-2)Man(a1-3)[Gal(b1-4)GlcNAc(b1-2)Man(a1-6)]Man(b1-4)GlcNAc(b1-4)GlcNAc
Procedure, shortened: as §1

[39] = biological target: Neu5Ac(a2-6)Gal(b1-4)GlcNAc(b1-3)Gal(b1-4)GlcNAc(b1-3)Gal(b1-4)GlcNAc(b1-2)Man(a1-3)[Neu5Ac(a2-6)Gal(b1-4)GlcNAc(b1-3)Gal(b1-4)GlcNAc(b1-3)Gal(b1-4)GlcNAc(b1-2)Man(a1-6)]GalNAc
Procedure, shortened: as §1

[40] = biological target: Neu5Ac(a2-6)Gal(b1-4)GlcNAc(b1-3)Gal(b1-4)GlcNAc(b1-3)GalNAc
Procedure, shortened: as §1

Neu5Ac(b2-6)GalNAc = biological target: Neu5Ac(b2-6)GalNAc
Procedure, shortened: as §1

Neu5Gc(a2-3)Gal(b1-4)Glc = biological target: Neu5Gc(a2-3)Gal(b1-4)Glc
Procedure, shortened: as §1

[41] = biological target: Neu5Gc(a2-3)Gal(b1-4)GlcNAc
Procedure, shortened: as §1

[42] = biological target: Neu5Gc(b2-6)Gal(b1-4)GlcNAc
Procedure, shortened: as §1

B1: SynCAM (Mus musculus) (protein)
chain: MASAVLPSGSQCAAAAAVAAAAAPPGLRLRLLLLLLSAAALIPTGDGQNLFTKDVTVIEGEVATISCQVNKSDDSVIQLLNPNRQTIYFRDFRPLKDSRFQLLNFSSSELKVSLTNVSISDEGRYFCQLYTDPPQESYTTITVLVPPRNLMIDIQKDTAVEGEEIEVNCTAMASKPATTIRWFKGNKELKGKSEVEEWSDMYTVTSQLMLKVHKEDDGVPVICQVEHPAVTGNLQTQRYLEVQYKPQVHIQMTYPLQGLTREGDAFELTCEAIGKPQPVMVTWVRVDDEMPQHAVLSGPNLFINNLNKTDNGTYRCEASNIVGKAHSDYMLYVYDPPTTIPPP
glycan array binding signal (z-score) [1]: 0.178 | glycan array binding signal (z-score) [2]: 0.316 | glycan array binding signal (z-score) [3]: 0.696 | glycan array binding signal (z-score) [4]: -0.893 | glycan array binding signal (z-score) [5]: -0.671 | glycan array binding signal (z-score) [6]: -1.34 | glycan array binding signal (z-score) [7]: -0.149 | glycan array binding signal (z-score) [8]: 0.423 | glycan array binding signal (z-score) [9]: 2.63 | glycan array binding signal (z-score) (Gal(a1-6)Glc): -0.988 | glycan array binding signal (z-score) (Gal(b1-2)Gal): 0.521 | glycan array binding signal (z-score) [10]: 0.308 | glycan array binding signal (z-score) [11]: 2.43 | glycan array binding signal (z-score) [12]: -1.13 | glycan array binding signal (z-score) [13]: 0.053 | glycan array binding signal (z-score) [14]: -0.488 | glycan array binding signal (z-score) [15]: -0.562 | glycan array binding signal (z-score) [16]: -1.2 | glycan array binding signal (z-score) [17]: -0.469 | glycan array binding signal (z-score) [18]: -0.042 | glycan array binding signal (z-score) [19]: 2.96 | glycan array binding signal (z-score) [20]: 0.285 | glycan array binding signal (z-score) [21]: 1.48 | glycan array binding signal (z-score) [22]: 0.945 | glycan array binding signal (z-score) [23]: 0.097 | glycan array binding signal (z-score) [24]: -0.072 | glycan array binding signal (z-score) (Gal3S(b1-4)Glc): 1.95 | glycan array binding signal (z-score) [25]: 3.97 | glycan array binding signal (z-score) [26]: 1.22 | glycan array binding signal (z-score) (Gal3S6S(b1-4)GlcNAc): 2.56 | glycan array binding signal (z-score) (Gal3S6S(b1-4)GlcNAc6S): 2.69 | glycan array binding signal (z-score) [27]: 2.45 | glycan array binding signal (z-score) (GalNAc(b1-4)GlcNAc): 2.71 | glycan array binding signal (z-score) [28]: -1.14 | glycan array binding signal (z-score) [29]: -0.782 | glycan array binding signal (z-score) [30]: 2.58 | glycan array binding signal (z-score) (GlcNAc(b1-4)GlcNAc): -1.17 | glycan array binding signal (z-score) [31]: 0.16 | glycan array binding signal (z-score) (Man(b1-4)GlcNAc): -0.306 | glycan array binding signal (z-score) [32]: -0.517 | glycan array binding signal (z-score) [33]: -0.756 | glycan array binding signal (z-score) [34]: 0.283 | glycan array binding signal (z-score) [35]: -0.498 | glycan array binding signal (z-score) [36]: 0.594 | glycan array binding signal (z-score) [37]: 3.11 | glycan array binding signal (z-score) [38]: -0.518 | glycan array binding signal (z-score) [39]: 2.42 | glycan array binding signal (z-score) [40]: -0.464 | glycan array binding signal (z-score) (Neu5Ac(b2-6)GalNAc): -0.413 | glycan array binding signal (z-score) (Neu5Gc(a2-3)Gal(b1-4)Glc): -0.801 | glycan array binding signal (z-score) [41]: -0.921 | glycan array binding signal (z-score) [42]: 0.145
